Source: the supplement of paper PMC11732987, “Enantioselective OTUD7B fragment discovery through chemoproteomics screening and high-throughput optimisation” (Communications Chemistry, 2025)

Legend:
Assay in all cases: log2 ratio of Biotin-Ahx-Ub-VS probe labelling (fragment/DMSO); higher = less target engagement (more negative = stronger competition), active = hit call of the paper (q ≤ 0.05, log2 ratio ≤ -1)
Conditions in all cases: compound concentration: 200 uM; treatment time: 3 h
USP34 = USP34 (UniProt Q70CQ2)
Outline: (§1)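 Triplicate samples of HEK293T lysate, 495 µg each, received fragment at 200 µM or vehicle for 3 h, followed by Biotin-Ahx-Ub-VS (0.5 µM final) for 1 h. After NeutrAvidin enrichment of labelled DUBs and LysC/trypsin digestion, peptides were run by diaPASEF LC-MS/MS. The values are average log2 fragment/vehicle ratios from global-median-normalised Spectronaut label-free quantities, tested by unpaired t-test on proteins having ≥2 unique peptides.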

USP36 = target: T1, USP36 (UniProt Q9P275)
T1 sequence (whole entry): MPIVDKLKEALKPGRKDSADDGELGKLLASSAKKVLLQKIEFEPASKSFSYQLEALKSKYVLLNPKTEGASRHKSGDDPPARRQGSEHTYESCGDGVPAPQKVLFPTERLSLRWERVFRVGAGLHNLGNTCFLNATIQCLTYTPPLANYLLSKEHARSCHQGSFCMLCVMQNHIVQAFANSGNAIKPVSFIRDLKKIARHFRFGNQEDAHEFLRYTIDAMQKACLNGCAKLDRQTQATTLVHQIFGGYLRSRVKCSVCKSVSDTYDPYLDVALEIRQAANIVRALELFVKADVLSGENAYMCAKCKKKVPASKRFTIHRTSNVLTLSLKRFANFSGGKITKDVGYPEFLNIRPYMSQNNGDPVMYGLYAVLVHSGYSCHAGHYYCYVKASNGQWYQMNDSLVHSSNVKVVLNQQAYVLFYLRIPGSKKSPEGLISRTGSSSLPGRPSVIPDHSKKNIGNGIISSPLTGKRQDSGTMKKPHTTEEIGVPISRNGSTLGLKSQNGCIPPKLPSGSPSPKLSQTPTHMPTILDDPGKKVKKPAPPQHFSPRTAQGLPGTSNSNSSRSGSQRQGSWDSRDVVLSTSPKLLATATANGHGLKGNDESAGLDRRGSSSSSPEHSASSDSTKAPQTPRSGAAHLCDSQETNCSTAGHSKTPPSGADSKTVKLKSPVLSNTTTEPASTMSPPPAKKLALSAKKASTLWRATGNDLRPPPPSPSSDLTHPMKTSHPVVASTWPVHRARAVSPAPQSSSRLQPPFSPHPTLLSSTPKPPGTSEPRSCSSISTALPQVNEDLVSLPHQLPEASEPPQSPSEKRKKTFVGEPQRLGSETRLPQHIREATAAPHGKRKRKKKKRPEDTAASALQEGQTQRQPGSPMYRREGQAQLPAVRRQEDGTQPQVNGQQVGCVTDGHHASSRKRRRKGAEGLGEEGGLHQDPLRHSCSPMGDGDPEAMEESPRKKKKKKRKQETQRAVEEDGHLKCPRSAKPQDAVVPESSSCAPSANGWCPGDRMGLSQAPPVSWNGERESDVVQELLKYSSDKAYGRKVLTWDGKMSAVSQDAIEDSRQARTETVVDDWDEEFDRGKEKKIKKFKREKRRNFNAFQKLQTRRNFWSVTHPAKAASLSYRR
Outline: as §1

USP38 = target: T2, USP38 (UniProt Q8NB14)
T2 sequence (whole entry): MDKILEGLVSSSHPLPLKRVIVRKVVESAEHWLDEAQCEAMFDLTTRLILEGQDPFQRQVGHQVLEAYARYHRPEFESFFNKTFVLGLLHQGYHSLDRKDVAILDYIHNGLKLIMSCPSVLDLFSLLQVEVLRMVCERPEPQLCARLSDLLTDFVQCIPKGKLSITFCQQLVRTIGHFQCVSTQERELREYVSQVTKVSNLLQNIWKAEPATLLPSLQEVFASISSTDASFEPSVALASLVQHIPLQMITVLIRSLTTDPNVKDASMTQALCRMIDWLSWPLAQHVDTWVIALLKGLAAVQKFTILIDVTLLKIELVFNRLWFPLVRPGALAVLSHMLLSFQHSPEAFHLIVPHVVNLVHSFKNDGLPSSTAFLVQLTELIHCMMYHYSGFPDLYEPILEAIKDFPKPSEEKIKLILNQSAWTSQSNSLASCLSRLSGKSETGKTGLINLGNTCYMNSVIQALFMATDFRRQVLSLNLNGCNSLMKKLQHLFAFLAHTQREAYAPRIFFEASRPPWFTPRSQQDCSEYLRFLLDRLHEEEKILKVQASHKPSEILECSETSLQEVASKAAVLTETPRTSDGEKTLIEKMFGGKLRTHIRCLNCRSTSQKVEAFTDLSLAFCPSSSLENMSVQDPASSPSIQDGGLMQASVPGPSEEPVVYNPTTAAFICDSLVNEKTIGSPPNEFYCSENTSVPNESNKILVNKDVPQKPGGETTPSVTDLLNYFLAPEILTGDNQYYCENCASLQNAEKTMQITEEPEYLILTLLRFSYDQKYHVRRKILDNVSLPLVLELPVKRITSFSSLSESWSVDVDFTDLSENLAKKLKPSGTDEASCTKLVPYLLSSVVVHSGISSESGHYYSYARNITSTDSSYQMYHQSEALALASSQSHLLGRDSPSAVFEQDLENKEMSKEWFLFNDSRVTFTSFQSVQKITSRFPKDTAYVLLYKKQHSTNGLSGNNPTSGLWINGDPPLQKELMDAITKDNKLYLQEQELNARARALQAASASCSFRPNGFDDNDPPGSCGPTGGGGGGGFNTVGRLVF
Outline: as §1

USP39 = target: T3, USP39 (UniProt Q53GS9)
T3 sequence (whole entry): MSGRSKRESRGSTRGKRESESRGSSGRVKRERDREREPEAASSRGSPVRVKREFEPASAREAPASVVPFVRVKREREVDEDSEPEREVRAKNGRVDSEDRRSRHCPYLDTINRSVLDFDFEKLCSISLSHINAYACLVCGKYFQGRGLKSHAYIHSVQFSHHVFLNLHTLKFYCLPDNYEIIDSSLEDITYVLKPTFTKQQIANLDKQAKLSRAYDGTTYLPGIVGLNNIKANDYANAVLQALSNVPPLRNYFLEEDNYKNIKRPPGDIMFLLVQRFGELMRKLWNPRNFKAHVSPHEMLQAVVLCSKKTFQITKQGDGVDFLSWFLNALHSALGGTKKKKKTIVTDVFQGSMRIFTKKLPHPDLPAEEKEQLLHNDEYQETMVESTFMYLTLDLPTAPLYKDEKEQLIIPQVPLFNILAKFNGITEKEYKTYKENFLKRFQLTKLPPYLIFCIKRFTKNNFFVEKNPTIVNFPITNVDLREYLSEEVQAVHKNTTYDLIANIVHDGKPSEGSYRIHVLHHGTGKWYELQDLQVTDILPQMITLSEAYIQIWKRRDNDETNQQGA
Outline: as §1

USP4 = target: T4, USP4 (UniProt Q13107)
T4 sequence (whole entry): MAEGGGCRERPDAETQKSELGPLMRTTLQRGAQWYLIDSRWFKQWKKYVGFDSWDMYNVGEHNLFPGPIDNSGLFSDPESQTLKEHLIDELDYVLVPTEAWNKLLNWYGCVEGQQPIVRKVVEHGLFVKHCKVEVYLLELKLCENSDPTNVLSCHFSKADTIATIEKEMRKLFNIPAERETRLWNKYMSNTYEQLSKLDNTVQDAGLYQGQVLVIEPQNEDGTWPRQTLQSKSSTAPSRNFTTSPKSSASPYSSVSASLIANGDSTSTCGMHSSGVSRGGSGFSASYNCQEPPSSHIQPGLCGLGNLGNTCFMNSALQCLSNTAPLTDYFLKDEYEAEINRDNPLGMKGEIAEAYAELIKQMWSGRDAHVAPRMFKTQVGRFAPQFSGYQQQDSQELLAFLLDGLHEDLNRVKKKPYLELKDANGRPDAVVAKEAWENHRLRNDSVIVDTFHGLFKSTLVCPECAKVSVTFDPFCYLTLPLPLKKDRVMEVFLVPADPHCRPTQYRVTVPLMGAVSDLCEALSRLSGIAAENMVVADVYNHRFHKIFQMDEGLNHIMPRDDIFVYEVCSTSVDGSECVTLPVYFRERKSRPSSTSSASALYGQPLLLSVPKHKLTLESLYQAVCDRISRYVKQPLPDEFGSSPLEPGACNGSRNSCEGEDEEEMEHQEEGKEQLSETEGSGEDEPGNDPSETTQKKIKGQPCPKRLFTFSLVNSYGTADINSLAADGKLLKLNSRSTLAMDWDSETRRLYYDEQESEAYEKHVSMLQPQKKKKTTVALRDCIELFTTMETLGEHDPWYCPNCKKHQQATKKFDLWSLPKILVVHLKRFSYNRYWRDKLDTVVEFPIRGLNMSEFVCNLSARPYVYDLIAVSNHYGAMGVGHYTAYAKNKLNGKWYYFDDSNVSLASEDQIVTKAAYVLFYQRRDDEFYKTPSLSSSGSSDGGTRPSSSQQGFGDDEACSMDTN
Outline: as §1

Measured: log2 ratio of Biotin-Ahx-Ub-VS probe labelling

Chain of USP34 (Q70CQ2 whole entry, the tested form may be a part): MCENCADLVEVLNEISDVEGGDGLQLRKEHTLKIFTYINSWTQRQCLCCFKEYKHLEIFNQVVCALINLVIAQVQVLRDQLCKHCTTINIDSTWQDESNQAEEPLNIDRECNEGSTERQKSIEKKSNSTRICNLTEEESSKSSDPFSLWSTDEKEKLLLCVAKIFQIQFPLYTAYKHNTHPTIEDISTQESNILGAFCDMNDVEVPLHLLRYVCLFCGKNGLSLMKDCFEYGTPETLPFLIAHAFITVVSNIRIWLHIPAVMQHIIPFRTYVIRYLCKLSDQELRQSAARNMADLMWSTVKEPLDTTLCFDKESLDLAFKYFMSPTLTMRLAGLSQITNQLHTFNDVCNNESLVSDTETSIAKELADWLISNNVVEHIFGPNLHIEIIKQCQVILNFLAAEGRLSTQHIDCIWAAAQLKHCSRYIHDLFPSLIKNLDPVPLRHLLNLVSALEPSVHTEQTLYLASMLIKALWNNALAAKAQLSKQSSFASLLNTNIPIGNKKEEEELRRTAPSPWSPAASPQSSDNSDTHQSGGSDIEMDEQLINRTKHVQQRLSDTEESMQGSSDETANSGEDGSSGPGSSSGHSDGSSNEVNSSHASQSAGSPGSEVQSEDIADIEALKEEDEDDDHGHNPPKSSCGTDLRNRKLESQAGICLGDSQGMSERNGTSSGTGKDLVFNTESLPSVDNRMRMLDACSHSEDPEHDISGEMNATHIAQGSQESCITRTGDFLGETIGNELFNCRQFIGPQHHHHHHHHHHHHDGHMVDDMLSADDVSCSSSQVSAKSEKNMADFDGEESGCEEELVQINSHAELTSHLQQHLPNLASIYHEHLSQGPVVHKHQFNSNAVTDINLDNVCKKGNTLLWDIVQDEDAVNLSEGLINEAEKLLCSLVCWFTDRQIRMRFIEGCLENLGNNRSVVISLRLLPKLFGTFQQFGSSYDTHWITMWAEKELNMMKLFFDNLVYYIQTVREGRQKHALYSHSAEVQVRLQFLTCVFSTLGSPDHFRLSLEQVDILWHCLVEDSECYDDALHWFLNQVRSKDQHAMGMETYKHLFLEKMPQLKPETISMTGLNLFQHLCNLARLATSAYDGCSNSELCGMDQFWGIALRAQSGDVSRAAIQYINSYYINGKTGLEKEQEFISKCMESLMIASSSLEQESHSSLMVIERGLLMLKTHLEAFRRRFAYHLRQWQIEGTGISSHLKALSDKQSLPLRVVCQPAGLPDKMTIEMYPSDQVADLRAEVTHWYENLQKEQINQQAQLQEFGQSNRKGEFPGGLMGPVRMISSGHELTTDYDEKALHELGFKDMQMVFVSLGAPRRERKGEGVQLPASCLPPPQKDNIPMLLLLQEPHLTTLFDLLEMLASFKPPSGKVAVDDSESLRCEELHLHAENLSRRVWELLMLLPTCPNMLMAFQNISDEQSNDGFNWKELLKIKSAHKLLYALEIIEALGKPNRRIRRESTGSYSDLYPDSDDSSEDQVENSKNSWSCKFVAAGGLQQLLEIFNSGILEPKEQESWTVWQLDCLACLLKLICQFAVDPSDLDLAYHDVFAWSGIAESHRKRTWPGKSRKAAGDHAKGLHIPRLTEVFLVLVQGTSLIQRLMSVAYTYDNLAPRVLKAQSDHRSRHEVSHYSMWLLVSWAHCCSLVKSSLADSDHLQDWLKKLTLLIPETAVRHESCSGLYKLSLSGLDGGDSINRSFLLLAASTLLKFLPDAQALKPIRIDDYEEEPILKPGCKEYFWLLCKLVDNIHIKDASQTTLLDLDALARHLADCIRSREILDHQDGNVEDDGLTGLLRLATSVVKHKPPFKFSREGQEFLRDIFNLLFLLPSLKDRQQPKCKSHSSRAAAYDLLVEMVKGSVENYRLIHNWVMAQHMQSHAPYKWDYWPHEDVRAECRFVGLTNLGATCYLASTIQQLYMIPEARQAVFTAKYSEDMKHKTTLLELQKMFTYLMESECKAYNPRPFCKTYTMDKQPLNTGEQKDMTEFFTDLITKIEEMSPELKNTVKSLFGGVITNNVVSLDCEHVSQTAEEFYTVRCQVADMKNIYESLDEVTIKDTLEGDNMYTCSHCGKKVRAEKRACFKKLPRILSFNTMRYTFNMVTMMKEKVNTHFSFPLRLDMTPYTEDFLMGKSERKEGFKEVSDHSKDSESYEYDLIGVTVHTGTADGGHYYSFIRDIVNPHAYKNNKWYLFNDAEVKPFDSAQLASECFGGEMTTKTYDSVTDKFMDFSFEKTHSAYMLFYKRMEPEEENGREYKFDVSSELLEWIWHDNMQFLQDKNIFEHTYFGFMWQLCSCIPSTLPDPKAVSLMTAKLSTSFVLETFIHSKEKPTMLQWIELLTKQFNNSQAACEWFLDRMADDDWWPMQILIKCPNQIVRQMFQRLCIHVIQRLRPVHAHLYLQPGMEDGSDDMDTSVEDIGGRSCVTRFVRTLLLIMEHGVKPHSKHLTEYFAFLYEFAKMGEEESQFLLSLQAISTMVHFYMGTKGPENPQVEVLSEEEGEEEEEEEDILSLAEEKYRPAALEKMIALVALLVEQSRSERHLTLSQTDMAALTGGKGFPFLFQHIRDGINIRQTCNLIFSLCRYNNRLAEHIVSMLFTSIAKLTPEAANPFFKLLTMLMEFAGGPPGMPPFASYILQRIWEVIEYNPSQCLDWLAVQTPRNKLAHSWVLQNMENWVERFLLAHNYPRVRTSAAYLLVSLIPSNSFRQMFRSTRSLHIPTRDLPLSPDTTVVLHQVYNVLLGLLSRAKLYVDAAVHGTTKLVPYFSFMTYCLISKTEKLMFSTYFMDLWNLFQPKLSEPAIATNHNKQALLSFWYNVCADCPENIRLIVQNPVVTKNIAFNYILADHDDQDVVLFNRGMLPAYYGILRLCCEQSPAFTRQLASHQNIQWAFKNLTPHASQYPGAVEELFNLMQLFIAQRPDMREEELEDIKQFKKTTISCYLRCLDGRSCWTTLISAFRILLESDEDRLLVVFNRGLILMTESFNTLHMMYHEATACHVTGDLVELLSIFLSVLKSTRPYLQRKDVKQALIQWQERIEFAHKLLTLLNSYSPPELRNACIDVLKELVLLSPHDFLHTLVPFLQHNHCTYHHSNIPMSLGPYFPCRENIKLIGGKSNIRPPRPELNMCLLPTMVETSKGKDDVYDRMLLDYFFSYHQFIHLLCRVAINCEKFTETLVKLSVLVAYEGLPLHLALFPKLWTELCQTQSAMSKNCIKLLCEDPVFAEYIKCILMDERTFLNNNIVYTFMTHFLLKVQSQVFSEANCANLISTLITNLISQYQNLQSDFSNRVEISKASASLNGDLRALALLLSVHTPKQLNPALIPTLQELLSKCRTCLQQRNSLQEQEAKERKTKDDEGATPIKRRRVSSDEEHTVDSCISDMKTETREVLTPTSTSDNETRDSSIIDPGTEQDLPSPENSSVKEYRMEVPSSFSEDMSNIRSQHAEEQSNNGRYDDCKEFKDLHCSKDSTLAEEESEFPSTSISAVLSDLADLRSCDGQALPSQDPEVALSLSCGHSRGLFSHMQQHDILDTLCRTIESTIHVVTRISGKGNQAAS

Cc1ccc(N2CCC(NC(=O)CCl)C2=O)cc1 (stereo not given)
inactive: USP34 0.132 | USP36 -0.156 | USP38 0.0543 | USP39 0.064 | USP4 0.0879
